The record followed here is PubChem BioAssay (NCATS).

SMILES strings stand for the structures. Records with an inconclusive call do not appear. The source made the active and inactive calls. Unless noted, calls follow the shape of the dose curve; as a rule, active = well fitted curve in the direction sought with a large enough effect; inconclusive = small, poorly fitted or top-dose-only effect, or another doubt; inactive = no such curve, though single readings can be large; an effect the other way counts as inactive or inconclusive.

Experiment [1] can be described thus: MultiTox-Fluor Cytotoxicity Assay - LYMP1-001 - Dead Cells (AID 946). In a few lines: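 Seed 2500 LYMP1-001 cells/well, incubate 5 hr at 37 C; add compound, 16 hr at 37 C; add MultiTox-Fluor reagent, 60 min RT; read dead-cell fluorescence Ex/Em=485/520. Normalize to DMSO and 15 uM tetraoctylammonium bromide.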
Experiment [2] is described as follows: MultiTox-Fluor Cytotoxicity Assay - LYMP1-001 - Live Cells (AID 947).
The nature of experiment [3]: Cell Viability - LYMP1-002 - Assay at 16 hr (AID 948). In a few lines:
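LYMP1-002 human lymphoblastoid cells, 2500/well, were treated with compounds for 16 hr at 37 C in complete medium. Viability was read as intracellular ATP by CellTiter-Glo luminescence, and AC50 was derived from a Hill fit to concentration-response data.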

A short description of experiment [4]: MultiTox-Fluor Cytotoxicity Assay - LYMP1-002 - Live Cells (AID 955).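 Also: cells exposed to compound for 16 hours.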 In a few lines:
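In this qHTS viability format, lymphoblastoid cells (LYMP1-002, human) received compound for 16 hr at 37 C. Fluorogenic GF-AFC cleavage by viable cells was detected at 405/510 nm after 1 h at room temperature.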

The nature of experiment [5]: MultiTox-Fluor Cytotoxicity Assay - LYMP1-002 - Dead Cells (AID 960). Also: nearly all actives have a fitted effect of over 60% in size. Also: potency is read from the fitted curve at half-maximal effect. In a few lines: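 Concentration-dependent increases in membrane-leaked protease activity are quantified in LYMP1-002 cells after 16 hr treatment; values are normalized against DMSO and tetraoctylammonium bromide (15 uM) controls and AC50 derived by Hill modeling.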
Experiment [6] is described as follows: MultiTox-Fluor Cytotoxicity Assay - LYMP1-003 - Dead Cells (AID 961). Also: nearly all actives have a fitted effect of over 70% in size. The gist of the method:
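LYMP1-003 lymphoblastoid, 2500 cells/well, 5 hr settle then 16 hr cpd at 37 C; MultiTox-Fluor reagent 60 min RT; Ex/Em 485/520 dead-cell signal; norm. DMSO = 0%, 15 uM tetraoctylammonium bromide = 100%; Hill AC50.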

Experiment [7] can be described thus: MultiTox-Fluor Cytotoxicity Assay - LYMP1-003 - Live Cells (AID 962).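 Also: cells exposed to compound for 16 hours at 37 °C; cytotoxic hits lower the live-cell protease signal.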 In a few lines: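 Human lymphoblastoid line LYMP1-003 in complete culture medium, treated 16 hr with titrated compounds. Viable cells quantified via cell-permeant GF-AFC substrate fluorescence; AC50 derived by Hill fitting.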
Experiment [8] is described as follows: Cell Viability - LYMP1-003 - Assay at 24 hr (AID 963). The gist of the method: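 The lymphoblastoid line was treated with titrated compounds for 24 hours, and viable cell number estimated from luciferase-based ATP luminescence.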
Experiment [9] in a line: Cell Viability - LYMP1-003 - Assay at 40 hr (AID 964). Also: series mostly up to about 92 µM; nearly all actives have a fitted effect of over 60% in size. The gist of the method:
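Acute toxicity is scored as a concentration-dependent loss of intracellular ATP in LYMP1-003 cells (2500/well, complete medium) after 40 hr at 37 C, measured by CellTiter-Glo luminescence; AC50 values derive from standard Hill modelling.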

Experiment [10] is described as follows: Cell Viability - LYMP2-003 (AID 965).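 Also: cells exposed to compounds for 24 h before reading; nearly all actives have a fitted effect of over 50% in size.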 In a few lines:
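Human lymphoblastoid LYMP2-003 cells, 2500/well, exposed to compounds for 24 h at 37 C in complete medium. Viability read as intracellular ATP by CellTiter-Glo luminescence; AC50 from Hill-equation fits of qHTS concentration-response data.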

The nature of experiment [11]: Cell Viability - LYMP2-004 (AID 966). Also: nearly all actives have a fitted effect of over 65% in size. In a few lines: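 Viable-cell number estimated from ATP luminescence (CellTiter-Glo) in 2500 human lymphoblastoid cells/well after 24 hr at 37 C with compound. AC50 fitted to the standard Hill equation.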
A short description of experiment [12]: Cell Viability - LYMP2-005 (AID 967). Also: series mostly up to about 92 µM. The gist of the method: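 Human lymphoblastoid LYMP2-005 cells, 2,500 per well in complete medium, rested 5 h at 37C then compound-treated 24 h at 37C. Intracellular ATP read by CellTiter-Glo luminescence after 30 min at room temperature; AC50 from Hill-equation fits of concentration-response data.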
A short description of experiment [13]: Cell Viability - LYMP2-009 (AID 968). Also: series mostly up to about 92 µM; nearly all actives have a fitted effect of over 55% in size.
Experiment [14] is described as follows: Cell Viability - LYMP2-011 (AID 969). Also: nearly all actives have a fitted effect of over 60% in size. In a few lines:
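Cells seeded at 2500 per well rest 5 hr before compound addition, then incubate 24 hr at 37 C. CellTiter-Glo reagent is added for 30 min at room temperature before luminescence detection.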

Experiment [15] can be described thus: Cell Viability - LYMP2-013 (AID 970). Also: series mostly up to about 92 µM; nearly all actives have a fitted effect of over 55% in size. The gist of the method: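 In complete culture medium, human lymphoblastoid cells were dosed for 24 hr at 37 C, with tetraoctylammonium bromide (6.4pM to 92 uM) as positive control. Viability reflects luciferase-based ATP signal; AC50 derived from concentration-response curves.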
Experiment [16] in a line: Cell Viability - LYMP2-015 (AID 971). Also: nearly all actives have a fitted effect of over 55% in size. In a few lines: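 AC50 values reflect Hill-model fits of ATP-based luminescence (CellTiter-Glo) from a human lymphoblastoid line, 2500 cells/well, treated 24 hr at 37 C.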
Experiment [17] addresses Muscarinic acetylcholine receptor M1 (Rattus norvegicus) (UniProt P08482). The experiment is described as follows: qHTS Assay for Antagonists of Acetylcholine Muscarinic M1 Receptor: Kinetic Measurement of Intracellular Calcium Response (AID 943).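 Also: Fluo-4 calcium signal as peak divided by basal fluorescence over 4 min; series mostly up to about 35 µM; nearly all actives have a fitted effect of over 75% in size.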 In a few lines: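 Quantitative HTS in CHO-M1 (rat receptor) cells: 10 min compound exposure ahead of 100 nM carbachol, Fluo-4 fluorescence followed 4 min, value expressed as peak-to-basal ratio.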

Experiment [18] concerns the target Pyruvate kinase (Leishmania mexicana) (UniProt Q27686). The experiment is described as follows: qHTS Validation Assay for Inhibitors of Leishmania Mexicana Pyruvate Kinase (AID 945). In a few lines:
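Mutant LmPYK (E451W), 0.2 nM, plus 0.5 mM PEP and 0.1 mM ADP in 50 mM imidazole pH 7.2 containing 0.01% Tween 20 and 0.05% BSA. Incubated 1 h at room temperature; luminescence via PKLight, normalized to DMSO.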

For experiment [19], the target named is Pyruvate kinase PKM (Homo sapiens) (UniProt P14618). Briefly: qHTS Assay for Activators of Human Muscle Pyruvate Kinase (AID 954; active = well fitted curve in the direction sought with a large enough effect, not every such curve was filed as active). The gist of the method:
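PKM2, human, >95% pure, 0.1 nM; PEP 0.5 mM (Km), ADP 0.1 mM; 50 mM imidazole pH 7.2, 50 mM KCl, 0.01% Tween 20, 0.05% BSA; 1 h RT; luciferase luminescence readout.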

Sequence of Pyruvate kinase PKM (Homo sapiens) (P14618 whole entry, looked up): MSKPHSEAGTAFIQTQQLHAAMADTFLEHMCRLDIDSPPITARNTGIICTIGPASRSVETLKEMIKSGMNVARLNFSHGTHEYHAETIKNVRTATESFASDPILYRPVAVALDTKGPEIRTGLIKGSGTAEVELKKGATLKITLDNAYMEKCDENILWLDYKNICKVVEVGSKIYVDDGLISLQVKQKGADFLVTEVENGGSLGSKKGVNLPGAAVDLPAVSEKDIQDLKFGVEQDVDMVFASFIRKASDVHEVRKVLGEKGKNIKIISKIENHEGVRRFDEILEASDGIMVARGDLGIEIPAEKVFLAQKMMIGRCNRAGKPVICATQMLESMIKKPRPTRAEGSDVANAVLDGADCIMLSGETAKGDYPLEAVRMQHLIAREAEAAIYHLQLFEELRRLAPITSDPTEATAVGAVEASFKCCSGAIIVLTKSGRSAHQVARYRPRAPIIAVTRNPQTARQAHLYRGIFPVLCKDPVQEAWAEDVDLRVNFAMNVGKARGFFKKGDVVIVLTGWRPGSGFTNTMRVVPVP
Sequence of Pyruvate kinase (Leishmania mexicana) (Q27686 2-499 E452W): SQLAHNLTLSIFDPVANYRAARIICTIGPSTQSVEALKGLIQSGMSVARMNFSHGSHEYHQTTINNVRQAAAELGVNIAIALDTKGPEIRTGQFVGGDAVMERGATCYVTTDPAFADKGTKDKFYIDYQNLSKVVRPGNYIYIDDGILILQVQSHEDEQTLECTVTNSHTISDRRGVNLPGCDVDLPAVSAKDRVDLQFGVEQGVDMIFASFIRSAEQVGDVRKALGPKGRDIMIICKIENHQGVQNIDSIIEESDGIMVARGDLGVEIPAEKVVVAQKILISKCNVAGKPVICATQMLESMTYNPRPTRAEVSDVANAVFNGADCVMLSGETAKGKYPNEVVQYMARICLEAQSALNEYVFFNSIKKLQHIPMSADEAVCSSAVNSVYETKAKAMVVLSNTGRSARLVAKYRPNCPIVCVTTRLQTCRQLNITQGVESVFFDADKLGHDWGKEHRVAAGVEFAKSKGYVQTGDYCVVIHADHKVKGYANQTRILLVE
Sequence of Muscarinic acetylcholine receptor M1 (Rattus norvegicus) (P08482 whole entry, looked up): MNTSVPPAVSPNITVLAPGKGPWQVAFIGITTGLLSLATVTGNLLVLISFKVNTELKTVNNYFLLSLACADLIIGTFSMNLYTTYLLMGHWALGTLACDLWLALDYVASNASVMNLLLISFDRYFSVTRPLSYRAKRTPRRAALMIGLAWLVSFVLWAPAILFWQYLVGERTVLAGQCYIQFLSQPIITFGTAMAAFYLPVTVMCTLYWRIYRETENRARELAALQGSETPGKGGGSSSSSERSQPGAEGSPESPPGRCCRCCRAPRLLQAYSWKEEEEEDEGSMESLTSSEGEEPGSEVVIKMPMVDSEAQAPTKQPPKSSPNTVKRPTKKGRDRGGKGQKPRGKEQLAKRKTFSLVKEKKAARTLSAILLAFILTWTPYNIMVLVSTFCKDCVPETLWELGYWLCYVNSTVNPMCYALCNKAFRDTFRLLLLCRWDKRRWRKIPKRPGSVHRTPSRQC

Regarding `Cc1cc(NS(=O)(=O)c2ccc(N)cc2)no1`, the Potency entry in experiment [1], in experiment [2], in [3], in experiment [4], in experiment [5] and in [7] was “inactive” in each case. Moreover, the Potency entry in [8], in experiment [9], in experiment [10], in experiment [11], in [12] and in experiment [13] was “inactive” throughout. Also, the Potency entry in [14], in [15] and in [16] was “inactive” in each case. Also, the compound was called inactive in experiment [6].

For `C[C@]12C=CC(=O)C=C1CC[C@@H]1[C@@H]2C(=O)C[C@@]2(C)[C@H]1CC[C@]2(O)C(=O)CO`, the Potency result in [1], in experiment [2], in experiment [3], in [4], in experiment [5] and in experiment [7] was “inactive” throughout. For the same compound, the Potency entry in experiment [8], in experiment [9], in experiment [10], in experiment [11], in experiment [12] and in [13] was “inactive” throughout. The Potency entry in [14], in experiment [15] and in [16] was “inactive” each time. In [6], the call was inactive.

Turning to `OCc1ccc(-c2nn(Cc3ccccc3)c3ccccc23)o1`, the result in experiment [17], in [18] and in [19] was inactive.

As to `COc1ccc2cc3[n+](cc2c1OC)CCc1cc2c(cc1-3)OCO2`, the Potency result in experiment [1], in [3], in [4], in experiment [7], in [8] and in experiment [10] was “inactive” each time. For the same compound, the Potency entry in experiment [11] and in experiment [14] was “inactive” each time. Moreover, the call in [6] was inactive.

In the case of `CC1=NN(c2ccccc2)C(=O)C1`, the Potency result in experiment [1], in experiment [3], in experiment [4], in [5], in experiment [7] and in experiment [8] was “inactive” throughout. The Potency entry in [9], in [10], in experiment [11], in [12], in experiment [13] and in experiment [14] was “inactive” in each case. Further, the Potency entry in [15] and in experiment [16] was “inactive” each time. Besides, the call in [6] was inactive.

Turning to `CC[C@H](C)C(=O)O[C@H]1C[C@@H](C)C=C2C=C[C@H](C)[C@H](CC[C@@H]3C[C@@H](O)CC(=O)O3)[C@H]21`, the Potency result in experiment [1], in [2], in [3], in experiment [4], in experiment [7] and in experiment [8] was “inactive” each time. Moreover, the Potency entry in [13], in [14], in experiment [15] and in experiment [16] was “inactive” each time. For the same compound, the compound was classed as inactive in experiment [6].

In the case of `COc1cc2ncnc(Nc3cccc(Cl)c3)c2cc1OC`, the result in experiment [18] and in experiment [19] was inactive.

For `NNC(=O)c1ccncc1`, the Potency entry in experiment [1], in experiment [2], in [3], in experiment [4], in experiment [5] and in experiment [7] was “inactive” throughout. For the same compound, the Potency entry in [8], in [9], in experiment [10], in experiment [11], in experiment [12] and in experiment [13] was “inactive” each time. Besides, the Potency entry in experiment [14], in [15] and in experiment [16] was “inactive” each time. Besides, the outcome in experiment [6] was inactive.

For the compound `Cc1noc(NS(=O)(=O)c2ccc(N)cc2)c1C`, the Potency result in [1], in experiment [2], in experiment [3], in experiment [4], in [5] and in experiment [7] was “inactive” each time. Further, the Potency result in experiment [8], in experiment [9], in experiment [10], in experiment [11], in [12] and in [13] was “inactive” in each case. Further, the Potency result in experiment [14], in experiment [15] and in [16] was “inactive” each time. Further, the result in experiment [6] was inactive.

For `CCc1cc(C(N)=S)ccn1`, the Potency entry in [1], in experiment [2], in experiment [3], in [4], in experiment [5] and in experiment [7] was “inactive” throughout. The Potency result in experiment [8], in [9], in experiment [10], in experiment [11], in experiment [12] and in experiment [13] was “inactive” in each case. The Potency entry in experiment [14], in experiment [15] and in experiment [16] was “inactive” throughout. In addition, the compound was called inactive in experiment [6].

In the case of `CC(C)(C)NC(=O)[C@H]1CC[C@H]2[C@@H]3CC[C@H]4NC(=O)C=C[C@]4(C)[C@H]3CC[C@]12C`, the call in [18] and in [19] was inactive.

Regarding `CC(=O)[C@H]1CC[C@H]2[C@@H]3CCC4=CC(=O)CC[C@]4(C)[C@H]3CC[C@]12C`, the Potency entry in experiment [2], in experiment [4] and in experiment [7] was “inactive” in each case. In addition, in [19], the outcome was inactive. The Potency in experiment [5] was 15.8 µM (active).
